Our source for the percent growth values is the supplement of paper PMC7866885, “A novel bicyclic 2,4-diaminopyrimidine inhibitor of Streptococcus suis dihydrofolate reductase” (PeerJ, 2021).

In experiment [1] the test system is Streptococcus suis HE06. As to the kind of experiment: percent growth relative to DMSO control; higher = less growth inhibition. The following applies: 10 µM; incubation time 18 h. The protocol: (§1)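 CLSI broth microdilution: 5x10^4 CFU of Streptococcus suis (strain P1/7 or HE06) incubated with 10 µM Pathogen Box compound in cation-adjusted Mueller Hinton broth, 37 °C, 5% CO2, 18 h. Growth read as OD600 and expressed as percent of the DMSO-treated control (100%); mean ± SD of three independent experiments.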

Experiment [2] concerns Streptococcus suis P1/7. The experiment is described as above. The following applies: 10 µM; incubation time 18 h. How it is done: as §1

Molecules are shown by their SMILES. ± gives the standard deviation.

In the case of `CS(=O)(=O)N1CCC(CCn2nc(Cc3cccc4ccccc34)c3c(N)ncnc32)CC1`, the percent growth in experiment [1] was determined as 90.3 ± 15%; in experiment [2], 100 ± 38%.
Regarding `COc1cccc(OC)c1C(=O)Nc1ccc(Cl)c(-c2nc3ccccc3s2)c1`, the percent growth was 98.9 ± 8.3% in experiment [1] and 119 ± 45% in experiment [2].
The like results for `CN1CCN(c2nccc3nc(-c4ccc(F)c(F)c4)[nH]c23)CC1` were, in that order, 82.2 ± 21% and 68.8 ± 13%.
As for `CCC(C)NC(=O)c1ccc(NC(=O)C2(c3ccccc3)CCCC2)cc1` (centres undefined), the percent growth was determined as 105 ± 27% in experiment [1] and 78.1 ± 25% in experiment [2].
For `Cc1ccc(-c2cc(C(=O)Nc3cccnc3)c3cc(Br)ccc3n2)cc1`, the percent growth in experiment [1] was 99.1 ± 11%; in experiment [2], 69.7 ± 1.4%.
On the same counts, the results for `CNCCC(Oc1ccc(C(F)(F)F)cc1)c1ccccc1` (centres undefined) are 104 ± 4% and 98.5 ± 39%.
As to `C[C@H](C(N)=O)N1CCCC[C@@H]1c1ccc(OCc2cccc(F)c2)cc1`, the values for the percent growth in experiment [1] and in experiment [2] were 125 ± 34% and 89.7 ± 15%, respectively.
With `Nc1nccc2ccc(Oc3ccncc3)cc12`, the percent growth in experiment [1] worked out at 97.4 ± 7%; in experiment [2], 84.2 ± 8.7%.
Consider `CC1CC1C(=O)NC1CCN(CC2(c3ccccc3)CCCCC2)CC1` (centres undefined), for which the figures for the percent growth in experiment [1] and in experiment [2] were 76.8 ± 15% and 71.1 ± 43%, respectively.
For `COc1cccc2c(C)nc(N=C(N)N)nc12`, the percent growth in experiment [1] is 57.7 ± 22%; in experiment [2] it was 66.8 ± 52%.
In the case of `Cc1cc(C(=O)Nc2cnn(Cc3ccc(Cl)cc3Cl)c2)no1`, the percent growth in experiment [1] turned out to be 94.2 ± 5.5%; in experiment [2], 97.5 ± 11%.
With `CC(C)(C)n1nc(Cc2ccc(F)c(Cl)c2)c2c(N)ncnc21`, the results for the percent growth in experiment [1] and in experiment [2] were 91.5 ± 3.1% and 105 ± 51%, respectively.
The like results for `NC(CC(=O)c1ccc(Cl)cc1Cl)C(Cl)(Cl)Cl` (centres undefined) were, in that order, 58.8 ± 39% and 23.2 ± 36%.
The like results for `Cc1ccc(S(=O)(=O)Nc2ccc(CN3CCN(C(=O)c4cccc(C#N)c4)CC3)cc2)cc1` were, in that order, 104 ± 9.6% and 114 ± 40%.
The like results for `COC(=O)Nc1nc2cc(C(=O)c3ccccc3)ccc2[nH]1` were, in that order, 86 ± 8.2% and 74.9 ± 28%.
On to `COc1ccc(C2=NN(C3CCCCCC3)C(=O)C2(C)C)cc1OCCCCOc1ccc(-c2nn[nH]n2)cc1`, for which the results for the percent growth in experiment [1] and in experiment [2] were 2.58 ± 3.1% and 16.3 ± 27%, respectively.
In the case of `COc1ccccc1OCCCCn1c(C2CC2)nc2ccccc21`, the percent growth was 102.6 ± 0.9% in experiment [1] and 102 ± 21% in experiment [2].
The like results for `Brc1c(-c2ccc3c(c2)OCO3)nc2ncccn12` were, in that order, 95.7 ± 6.9% and 85.8 ± 20%.
On the same counts, the results for `C[C@H](C(N)=O)N1CCCC[C@H]1c1ccc(OCc2cccc(F)c2)cc1` are 85.5 ± 23% and 63.4 ± 26%.
As for `O=C(CN1CCOCC1)Nc1ccc2ncnc(Nc3ccc(OCc4cccc(F)c4)c(Cl)c3)c2c1`, the percent growth in experiment [1] was determined as 53.5 ± 39%; in experiment [2], 63 ± 18%.
As to `CCn1cnc2c(Nc3cc(F)cc(F)c3)nc(C#N)nc21`, the percent growth in experiment [1] came to 116 ± 30%; in experiment [2], 75.3 ± 24%.
The like results for `O=C(C1CCN(c2nnc(-n3cccc3)s2)CC1)N1CCC(Cc2ccccc2)CC1` were, in that order, 120 ± 18% and 100 ± 41%.
`c1cncc(NCc2ccc(-c3cc4ccncc4cc3OC3CCNCC3)s2)c1`: the values for the percent growth in experiment [1] and in experiment [2] were 100 ± 18% and 66.3 ± 22%, respectively.
On to `Cc1cnc(N2CCN[C@@H](Cc3ccccc3)C2)nc1Oc1ccc(-n2ccnc2)cc1`, for which the results for the percent growth in experiment [1] and in experiment [2] were 98.9 ± 9.1% and 109 ± 29%, respectively.
Consider `CCOc1ccccc1C(=O)Nc1cccc(-c2nc3ncccn3c2C)c1`, for which the percent growth in experiment [1] was 88.1 ± 24%; in experiment [2], 71.6 ± 8.8%.
The like results for `O=C(Nc1cccnc1)c1c(O)c2cccc3c2n(c1=O)CC3` were, in that order, 78.3 ± 3.7% and 89.7 ± 27%.
The like results for `CCc1nc2ccccc2n1CC(O)COc1cc(C)ccc1Cl` (centres undefined) were, in that order, 65.7 ± 22% and 103 ± 41%.
With `COC(=O)c1c(NC(=O)c2c(F)c(F)c(F)c(F)c2F)sc2c1CCCCC2`, the percent growth in experiment [1] stood at 105 ± 7.8%; in experiment [2] it was 85.2 ± 3%.
For `CCc1cc(=O)n(C)c(SC(C)C(=O)Nc2ccc(F)cc2)n1` (centres undefined), the percent growth in experiment [1] came to 110 ± 23%; in experiment [2], 74.8 ± 63%.
On the same counts, the results for `CC(C)(C)OC(=O)N1CCC(Cn2nc(-c3cnc4ccccc4c3)c3c(N)ncnc32)CC1` are 88.2 ± 27% and 74.1 ± 6.8%.
The like results for `CC(c1cc(Cl)cc(Cl)c1)N(C)c1ncc2c(N)nc(N)nc2n1` (centres undefined) were, in that order, 84.7 ± 21% and 57.6 ± 42%.
Consider `Cc1nc(-c2ccccn2)nc(NCCc2ccc(S(C)(=O)=O)cc2)c1Cl`, for which the percent growth in experiment [1] was determined as 131 ± 60%; in experiment [2] it was 73.3 ± 11%.
`CC1(C)Cc2c(c(N3CCOCC3)nc3snc(Br)c23)CO1`: the percent growth in experiment [1] stood at 94.1 ± 2%; in experiment [2], 82.2 ± 20%.
Regarding `COc1ccc(-c2onc(C(F)(F)F)c2-c2ccc(Cl)cc2)c(O)c1`, the percent growth in experiment [1] was determined as 26.1 ± 45%; in experiment [2], 19.4 ± 34%.
`Cc1cc(O)nc(-n2nc(C)cc2C)n1`: the figures for the percent growth in experiment [1] and in experiment [2] were 18.2 ± 21% and 2.28 ± 2.3%, respectively.
On the same counts, the results for `O=C(NC1CC1)c1ccc(N2CCOc3ccc(Cl)cc32)s1` are 73.8 ± 20% and 85.5 ± 14%.
On the same counts, the results for `CS(=O)(=O)c1ccc(C(=O)N(CC2CCCO2)c2nc3ccccc3s2)cc1[N+](=O)[O-]` (centres undefined) are 91.7 ± 7.5% and 108 ± 18%.
The like results for `O=C1N(Cc2cc3ccccc3s2)CC2CN(Cc3ccccc3)CCN12` (centres undefined) were, in that order, 82.2 ± 8% and 83.1 ± 18%.
For the compound `COc1ccc(-c2cnc3cnc(-c4cccc(OC(C)C)c4)cn23)cc1`, the percent growth in experiment [1] came out at 59 ± 50%; in experiment [2] it was 25.7 ± 45%.
On the same counts, the results for `O[C@@H](c1cc(C(F)(F)F)nc2c(C(F)(F)F)cccc12)[C@H]1CCCCN1` are 94 ± 6.1% and 97.7 ± 18%.
Take `CC(=O)NC[C@@H]1CN(c2ccc(N3CCOCC3)c(F)c2)C(=O)O1`: the values for the percent growth in experiment [1] and in experiment [2] were 3.9 ± 5.2% and 3.05 ± 1.6%, respectively.
Take `Cc1cc(Cl)ccc1NC(=O)CCc1ccc(S(=O)(=O)NCC(C)C)cc1`: the figures for the percent growth in experiment [1] and in experiment [2] were 87.8 ± 9.9% and 95.4 ± 17%, respectively.
